Several values for one entry are separate records, joined by “and”; a condition that tells them apart may be missing. Equal values may be shown once. Records with an inconclusive call do not appear. Some compounds were tested as several samples or in several runs, with calls that do not always agree. Activity calls are given as the source filed them. Rule for the calls: active = hit-call score of the fitted dose curve at least 0.9, where 1 is the maximum; inconclusive = response in the unintended direction; inactive = score below 0.9.

The nature of this experiment: CCTE_Shafer_MEA_dev_bursting_electrodes_number: CCTE's Neural Network Formation Assay for Number of Bursting Electrodes, Shafer Lab (AID 2284043). The method, then: CCTE_Shafer_MEA_dev assay is conducted using Axion Biosystems 48 well microelectrode array (MEA) plates and Maestro recording system. Each well of the MEA plate contains a grid of 16 microelectrodes embedded in the culture surface. Electrically active cells, such as neurons, can be cultured over the electrodes, and electrical activity in these cells can be recorded extracellularly. The spontaneous firing of neurons is captured from each electrode on a microsecond timescale providing both temporally and spatially precise data. […] The CCTE_Shafer_MEA_dev assay uses primary cultures of rat cortical neurons. Recordings are made on days post-plating 5, 7, 9 and 12. As these cultures mature over time, neural networks develop functional activity and form cohesive networks in which electrical activity can be highly coordinated. CCTE_Shafer_MEA_dev_bursting_electrodes_number is 1 of 19 assay components of the CCTE_Shafer_MEA_dev assay. It measures the number of electrodes in a well with a burst rate of at least 1 burst (temporally-clustered group of action potential firing) every 2 minutes during a recording in a microelectrode array (MEA) using Axion Biosystems Maestro 768 channel amplifier with the AxIS adaptive spike detector. To collapse across multiple recordings made on days post-plating 5, 7, 9 and 12, the trapezoidal area-under-the-curve of the component is calculated.Data from the assay component CCTE_Shafer_MEA_dev_bursting_electrodes_number was analyzed into 1 assay endpoint. This assay endpoint, CCTE_Shafer_MEA_dev_bursting_electrodes_number, was analyzed in the negative analysis fitting direction relative to DMSO as the negative control and baseline of activity. Using a type of functional reporter, gain or loss-of-signal activity can be used to understand electrical activity.
On the day prior to culture, each well was coated thoroughly with 150 uL of 0.05% polyethyleneimine (PEI, Sigma Cat P3143) in 50 mM HEPES (Sigma Cat H7523) at a pH of 8. The plate was incubated at 37C for one hour. PEI was rinsed out with 500 uL of sterile water three times. Plates were stored at 4C until the day of culture. This culture was plated at a seeding density of 1.5 x 10^5 cells/well on a 48-well MEA plate, prepared as described above. Cells were administered via a 25 uL media/laminin ([…]; Sigma Cat L2020-1MG) drop directly onto the microelectrode array, as adding the cells with the laminin results in better attachment than pre-coating with laminin. After 2 hours, an additional 475 uL of cortical media was added and the cells returned to the incubator. Exposure starts at day 0 of plating and is continued over twelve days of network development until the experiment is terminated. Cells are fed with fresh medium on DIV 5 and 9, following the recordings on those days. The entire volume of media in the well is exchanged and any vehicle or compound treatment is renewed. Complete details are found in OP-NHEERL/ISTD/SBB/TJS/2015-03-r0 (available on request, email shafer.tim@epa.gov). Measurement of the electrical activity is non-invasive, and recordings can be made from the same plate over multiple different days of the culture. In cortical neurons, this allows for the measurement of extracellular action potentials over the period during which networks form in the MEA plate.
As to `CC(=O)[O-].[Tl+]`, the molecule was called inactive.
Same read-out and setting: with `CP(=O)(O)CC[C@H](N)C(=O)O` the entry was “inactive”.
As usually defined, the AC50 is the concentration at which the activity in the assay is half-maximal. In the case of `NCCc1cc(O)c(O)cc1O`, the AC50 was 4.29 µM (active).
With `COP(=O)(OC)SCN1C(=O)c2ccccc2C1=O`, the result was inactive.
On to `CC1CCCC1.[C-]#[O+].[C-]#[O+].[C-]#[O+].[Mn]`, for which the result was inactive.
Regarding `CCOP(=O)(OCC)SCSCC`, the call was inactive.
In the case of `O=[As]O`, the AC50 is 1.23 µM (active).
On the same count and under the same terms, the figure for `O.O.O.O.O.[Cd+2].[Cd+2].[Cl-].[Cl-].[Cl-].[Cl-]` is 0.3 µM (active); for `CC1(C)[C@@H](C=C(Cl)Cl)[C@@H]1C(=O)O[C@@H](C#N)c1ccc(F)c(Oc2ccccc2)c1` it is 15 µM (active); for `CC(=O)[O-].CC(=O)[O-].O.O.O.[Pb+2]` it is 18.5 µM (active).
`[CH3][Hg][Cl]`: the concentration at half-maximal activity (AC50) was 0.37 µM (active).
Same read-out and setting: with `Cn1nc(C(F)(F)F)c(CS(=O)(=O)C2=NOC(C)(C)C2)c1OC(F)F` the figure was 87.5 µM (active).
Take `C/C(=C/C=C/[C@@H](C)C(=O)O)[C@H]1CN[C@H](C(=O)O)[C@H]1CC(=O)O`: the outcome was inactive and the half-maximal activity concentration (AC50) was 1.28 µM (active).
Take `COC(=O)[C@H]1[C@@H](OC(=O)c2ccccc2)C[C@@H]2CC[C@H]1N2C`: the outcome was inactive.
Still for that read-out and setting: the entry for `C[C@H](N)Cc1ccccc1` is “inactive”.
As to `O=C(O)CNCP(=O)(O)O`, the result was inactive.
As for `CC1(C)C(C=C(Cl)c2ccc(Cl)cc2)C1C(=O)OC(C#N)c1ccc(F)c(Oc2ccccc2)c1` (stereo not given), the half-maximal activity concentration (AC50) was 12.9 µM (active).
In the case of `c1ccc2cc3c(cc2c1)-c1cccc2cccc-3c12`, the outcome was inactive.
As for `CN1C(=O)CN=C(c2ccccc2)c2cc(Cl)ccc21`, the half-maximal activity concentration (AC50) is 4.58 µM (active).
Still for that read-out and setting: the figure for `C[n+]1ccc(-c2ccccc2)cc1` is 4.7 µM (active); for `[CH3][Sn]([CH3])[CH3]` it is 0.245 µM (active); for `CCOP(=O)(OCC)OC(Cl)C(Cl)(Cl)Cl` (stereo not given) it is 1.1 µM (active).
On to `CCOP(=O)(Oc1cnc(C(C)(C)C)nc1)OC(C)C` (stereo not given), for which the outcome was inactive.
`Brc1ccc(Oc2ccc(Br)cc2Br)c(Br)c1`: the AC50 is 22.5 nM (active) and 8.36 µM (active).
In the case of `CCOP(=O)(O)OCC` (tested in a mixture with another compound), the result was inactive.
Regarding `[Cd+2].[Cl-].[Cl-]`, the AC50 was 0.302 µM (active).
For `CCC[CH2][Sn]([CH2]CCC)([CH2]CCC)[O][Sn]([CH2]CCC)([CH2]CCC)[CH2]CCC`, the AC50 was 0.0378 µM (active).
The same measure, in the same setting: the figure for `CC1(C)C(C=C(Cl)Cl)C1C(=O)O[C@H](C#N)c1cccc(Oc2ccccc2)c1` (stereo not given in full) is 3.6 µM (active).
With `CC1(C)[C@H](C(=O)O[C@H](C#N)c2cccc(Oc3ccccc3)c2)[C@@H]1C=C(Br)Br`, the AC50 was 3.71 µM (active).
As to `Brc1ccc(Oc2cc(Br)c(Br)cc2Br)c(Br)c1`, the AC50 was 13.6 µM (active).
On to `CCOP(=S)(OCC)SCS(=O)C(C)(C)C` (stereo not given), for which the result was inactive.
With `C[n+]1ccc(-c2cc[n+](C)cc2)cc1`, the concentration at half-maximal activity (AC50) was 1.18 µM (active).
Consider `CCCCC(CC)COC(=O)c1cc(Br)c(Br)c(Br)c1Br` (stereo not given), for which the half-maximal activity concentration (AC50) is 18.8 µM (active).
Take `c1ccc2c(c1)cc1ccc3cccc4ccc2c1c34`: the result was inactive.
In the case of `CCOP(=O)(OCC)SCSC(C)(C)C`, the half-maximal activity concentration (AC50) is 9.83 µM (active).
On to `CN[C@]1(c2ccccc2Cl)CCCCC1=O`, for which the outcome was inactive.
On the same count and under the same terms, with `CC(C)CCCCCCCOP(=O)(Oc1ccccc1)Oc1ccccc1` the entry was “inactive”.
Turning to `CC1(C)[C@H](C=C(Cl)Cl)[C@H]1C(=O)OCc1c(F)c(F)cc(F)c1F`, the AC50 was 23.3 µM (active).
`CC1(C)[C@H](C=C(Cl)Cl)[C@@H]1C(=O)O[C@@H](C#N)c1cccc(Oc2ccccc2)c1`: the AC50 was 8.64 µM (active).

The values are drawn from PubChem BioAssay (EPA / NIEHS).
